Data as given in PubChem BioAssay AID1345083 (National Center for Advancing Translational Sciences (NCATS), 2018).
The campaign covered roughly 94,000 compounds. About 6,200 (6.6%) were called active. Not shown: some 31% with an inconclusive outcome. This is one part of a sample in which actives are shown more often than they occur. A number with no mark means an inactive call. Calls follow the shape of the dose curve; as a rule, active = well fitted inhibition curve with a large enough effect; inconclusive = small, poorly fitted or top-dose-only effect; inactive = flat fitted curve, though single readings scatter.

Test: Cytotoxic Profiling in HEK 293 Cell Line of Diverse Libraries Using Quantitative High-Throughput Screening; also: nearly all actives have a fitted effect of over 60% in size
Conditions: HEK 293 viability, ATP luminescence (CellTiter-Glo), 48-72 h; series mostly up to 115 µM; activity change, negative = cytotoxicity: at the top concentration
In short: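 Cells seeded first (HEK 293, 250 cells/well), then compound added by pintool. Incubation ran 48 or 72 hr at 37 degree Celsius. CellTiter-Glo was added and luminescence imaged after 10 min at room temperature.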
% is scaled to controls: 0 for no effect and ±100 for the full control effect; potency is read from the fitted curve at half-maximal effect.

Structure (SMILES) | activity change, negative = cytotoxicity | Potency | outcome
CCCCN1C(=O)C(CC(=O)N2CCCCC2)Sc2ncccc21 (centres undefined) | -19.9% | – | –
O=C1NCCCCCCN(S(=O)(=O)c2cccs2)[C@H]2CCCC[C@@H]12 | -15% | – | –
O=C(C[C@@H]1CCNC[C@@H]1Cc1cc(-c2ccc(F)cc2)on1)NCCN1CCOCC1 | -4.57% [at 172 µM] | – | –
O=C(NCc1cccnc1)C1CCCN(c2cnn(Cc3ccccc3)c(=O)c2)C1 (centres undefined) | -21.1% | – | –
O=C(NC1CCNC1)C1CCN(c2nc(-c3ccccc3)nc3c2CCC3)CC1 (centres undefined) | – | 35.5 µM (active) | –
Cc1cc(C(=O)N2C[C@@H](COCC(N)=O)[C@H](c3ccncc3)C2)c(C)o1 | -13.7% | – | –
NC(=O)c1cccnc1OC1CCN(Cc2cccnc2)CC1 | -1.27% | – | –
Cn1cc(CN2CCOC[C@H](Oc3ccc(S(C)(=O)=O)cc3)C2)c2ccccc21 | – | 50.1 µM (active) | –
O=C(Nc1cccc(Cl)c1)[C@@H]1C[C@H](c2ccc(F)cc2)N([S+](=O)([O-])C2CC2)C1 | – | 79.4 µM (active) | –
Cc1cc(S(=O)(=O)N2CCC(n3cnnc3C(C)C)CC2)ccc1F | -7.71% | – | –
COc1ccc(-c2[nH]nc3ncc(-c4cn[nH]c4)nc23)cc1F | – | inactive | –
Cc1nccnc1N1CCC(c2nnc(CN3CCCC3)n2C)CC1 | -7.58% | – | –
Cc1ccc(CNC(=O)c2ccc3c(c2)N(C)C2CCCCN2C3=O)cc1C (centres undefined) | -7.81% | – | –
Cc1cc2nc3n(c(=O)c2n1CC(=O)NC1CCCCC1)CCCC3 | 8.3% | – | –
COc1ccc(C(=O)Nc2cc(-c3ccccn3)nn2-c2ccccc2)cc1 | -27.8% | – | –
COc1ccc(C)cc1NC(=O)CN1C(=O)NC(c2ccccc2Cl)C2=C1COC2=O (centres undefined) | – | – | inactive
Cc1ccc2[nH]c(CCCn3cc(-c4nccn4C)nn3)nc2c1C | -2.12% | – | –
CCN(C1CCN(C)CC1)C1CN(C(=O)c2nccc3ccccc23)C1 | -0.681% | – | –
COCCC(=O)NCC1Cn2cccc2C(=O)N1Cc1ccccc1 (centres undefined) | -20.1% | – | –
Cn1ncc2c(C(=O)NCC#N)cc(-c3cccc(C(F)(F)F)c3)nc21 | -14.6% | – | –
COCCNC(=O)CC[C@]12CC[C@](C)(O)C[C@H]1C(C)(C)C[C@@H]2NC(=O)c1ccco1 | 1.79% [at 172 µM] | – | –
O=C(N[C@@H]1CN(Cc2cccnc2)C[C@H]1CO)c1cccnc1 | -8.4% | – | –
O=C(O)CCC(=O)N1Cc2[nH]cnc2C[C@H]1c1nc(-c2ccc3ccccc3c2)no1 | 2.68% [at 172 µM] | – | –
COc1ccc(-c2noc(CC3CCN(C(=O)CC4CCCCC4)CC3)n2)cc1 | – | 44.7 µM (active) | –
CN1C(=O)CS(=O)(=O)C12CCN(C(=O)C1(c3ccccc3)CC1)CC2 | -2.32% | – | –

Structure (SMILES) | activity change, negative = cytotoxicity | Potency | outcome
CCOCc1nc(C2CCCN(C(=O)NC(C)C)C2)no1 (centres undefined) | 6.9% | – | –
CCN1CC2(CCN(C(=O)[C@H]3Cc4ccccc4CN3)CC2)CC1=O | -15% | – | –
O=C(c1ccoc1)N1CCC(Oc2ncccc2C(=O)N2CCOCC2)C1 (centres undefined) | 2.21% | – | –
Cc1ccc(C(=O)N2C[C@H]3CN(C4CCOCC4)C[C@@]3(C(=O)O)C2)cc1 | -3.71% | – | –
COc1ccccc1Nc1ccnc(N2CCN(C(=O)c3ccc(C(F)(F)F)cc3)CC2)n1 | – | 39.8 µM (active) | –
O=C(c1cccc(N2CCNC2=O)c1)N1CC(=O)N(C2CCCCC2)CC(OCc2ccccc2)C1 (centres undefined) | 21.7% | – | –
COCCNC(=O)c1cnc2n[nH]c(-c3ccccc3OC)c2n1 | -20.1% [at 172 µM] | – | –
CC1(c2ccccc2)N(Cc2ncccn2)C(=O)OC12CCN(CCCc1ccccc1)CC2 (centres undefined) | -16.8% | – | –
C=CCNC(=O)N[C@H]1CO[C@H]2[C@@H]1OC[C@H]2OC(=O)Nc1cccc(C(C)=O)c1 | -23.8% [at 172 µM] | – | –
Cc1ccc(NC(=O)CC2CCCN(c3cn[nH]c(=O)c3)C2)cc1F (centres undefined) | -5.38% | – | –
COc1cccc(NC(=O)c2c(OC)cc(=O)n3c2CCCC3)c1 | -19.1% | – | –
c1ccc(CO[C@@H]2CO[C@H]3[C@@H]2OC[C@@H]3n2nnnc2SCc2ccco2)cc1 | – | 89.1 µM (active) | –
COc1ccc(CNC(=O)[C@H]2O[C@H](CCN3CCN(C)CC3)CC[C@@H]2O)cc1 | -12% [at 172 µM] | – | –
CCn1cnnc1CC1CCN(C(=O)C2CCN(Cc3nc(-c4cccc(C)c4)oc3C)CC2)CC1 | -24.6% | – | –
CC[C@H]1CN(S(C)(=O)=O)CC[C@H]1CC(=O)NCc1cccc2ccccc12 | -26% [at 172 µM] | – | –
O=C(C1CCCCC1)N1CC2(Cc3ccccc3NC2=O)C1 | -17.9% | – | –
CN(C)C[C@H]1O[C@@H]2C[C@@H](CC(=O)N3CCC(F)(F)C3)O[C@@H]2[C@@H]1O | – | – | inactive [at 172 µM]
COc1ccc(-c2nc(C3CC3)nc3c2CCN([S+](=O)([O-])c2ccccc2)CC3)cc1 | -25.8% | – | –
CCOc1cc(C)c(CN2C[C@@H](CN(C)C)C[C@H](CO)C2)cc1C(C)C | – | 35.5 µM (active) | –
O=C(NCc1cccnc1)C1CCCN(c2ccnc3ccnn23)C1 (centres undefined) | -27.3% | – | –
O=C1Cc2c(-c3ccc(CO)cc3)n[nH]c2CN1CC1CCOCC1 | -27.8% [at 172 µM] | – | –
CNC(=O)[C@@H]1C[C@@H](n2cc(CN(C)C(=O)Nc3ccc(C)c(C)c3)nn2)CN1 | -17.4% | – | –
COc1ccc(OCc2nc(C)c(CCO)c(=O)n2CC(=O)NCc2ccc(F)cc2)cc1 | 4.49% | – | –
CC(=O)N1CCCC2(C1)CN(C)c1ccc(C(=O)NC3CC3)cc12 (centres undefined) | 4.11% [at 172 µM] | – | –
CN(CCO)CC1(O)CCCN(Cc2ccccc2F)C1=O (centres undefined) | -25.7% | – | –

Structure (SMILES) | activity change, negative = cytotoxicity | Potency | outcome
O=C(NCCN[S+](=O)([O-])c1cccs1)c1ccc(-c2cccc(C(F)(F)F)c2)cc1 | – | 44.7 µM (active) | –
CCn1nccc1C(=O)N1CCC2(CC1)CC(N(Cc1ccc(F)cc1)C1CC1)CCO2 (centres undefined) | – | 39.8 µM (active) | –
COc1ccc(Nc2ccnc(N3CCCC(C(=O)NCc4ccc(C(F)(F)F)cc4)C3)n2)cc1 (centres undefined) | – | 20 µM (active) | –
O=C(c1ccc(CO)o1)N1CCC2(CC1)[C@H](O)C[C@@H]2OCCO | -5.07% | – | –
COC(=O)C[C@H]1CN(C(=O)OC(C)(C)C)CCN1 | – | – | inactive [at 172 µM]
CC1=C[C@@H](CN2CCN(CCO)CC2)[C@H](C(C)C)C[C@H]1Cc1nnc(-c2ccc(C)cc2)o1 | – | 31.6 µM (active) | –
O=C(N[C@@H]1CN(c2ncccn2)C[C@H]1CO)c1ccco1 | -4.45% | – | –
CN1C(=O)C(CC(=O)NCc2ccccc2F)Sc2ncccc21 (centres undefined) | 25.8% | – | –
Cc1nn(-c2cccc(Br)c2)c(C)c1[C@@H]1C=C[C@@H](NS(=O)(=O)c2ccccc2)C1 | – | 44.7 µM (active) | –
COc1ccc(-c2nc(C(C)C)nc3c2CCN([S+](=O)([O-])c2cccc(C(F)(F)F)c2)CC3)cc1 | – | 39.8 µM (active) | –
COc1ccc(CC(=O)N2CCc3nc(C4CC4)nc(-c4ccc(O)cc4)c3CC2)cc1 | -15.7% | – | –
CC(C)S(=O)(=O)N1CCC(c2nnc3n2CCNC3)CC1 | -23.8% | – | –
O=C(c1cccc(Br)c1)N1CCN(C2CCN(Cc3ccccn3)C2=O)CC1 (centres undefined) | – | – | inactive
COc1cccc(N2CCN(C(=O)C3(c4ccc(NC(C)=O)cc4)CCC3)CC2)c1 | -13.8% | – | –
COc1ccccc1C(=O)N1CCC2(CCC(=O)N(Cc3ccccc3)CC2)CC1 | 9.71% | – | –
O=C(C1CCCN(Cc2cccc(-c3ccc(F)cc3F)c2)C1)N1CCCCC1 (centres undefined) | – | 31.6 µM (active) | –
CCOCC(=O)Nc1nn(-c2cccc(F)c2)c2cccc(N3CCOC3=O)c12 | -23.7% | – | –
CN1CCC(N2CCC[C@H]2c2nc(-c3ccc(OC4CCCCC4)nc3)no2)CC1 | – | 28.2 µM (active) | –
COc1ccc(O[C@H]2COCCN(Cc3nccn3C)C2)cc1 | -11.1% [at 172 µM] | – | –
CCNC(=O)N1C[C@@H]2OCC(=O)N(Cc3ccc(F)cc3)[C@@H]2C1 | -7.12% [at 172 µM] | – | –
O=C(NCCNC(=O)c1ccccc1F)c1ccc(-c2cccc(C(F)(F)F)c2)cc1 | – | – | inactive
CCOc1ccc(-c2cc3c(=O)n(CCNC(=O)c4ccc(OC)cc4C)ccn3n2)cc1 | -42.3% | – | –
CCOc1ncccc1CNC(=O)c1cc(S(N)(=O)=O)ccc1F | – | 79.4 µM (active) | –
CCC(CC)C(=O)N1CCC(N2CCCC(C(=O)NCc3ccccc3)C2)CC1 (centres undefined) | -6.43% | – | –
CCc1nncn1C1CCN(S(=O)(=O)c2cc(F)ccc2OC)CC1 | -19.1% | – | –

Structure (SMILES) | activity change, negative = cytotoxicity | Potency | outcome
O=C(NCCc1ccccc1)C1CCCN1C(=O)c1cccc(-c2ccccn2)c1 (centres undefined) | 3.51% | – | –
Cc1cccc(CNC(=O)C2Cn3cccc3C(=O)N2CC(C)C)c1 (centres undefined) | – | – | inactive
O=C(c1cn[nH]c1-c1ccccc1)N1CCC2(CC1)CC(O)CCO2 (centres undefined) | -1.3% | – | –
CN(C)C(=O)C1=NOC2CN(C(=O)c3ccn(C)n3)CC12 (centres undefined) | – | – | inactive [at 172 µM]
CSc1ccc(-c2cccc(CN3CCC(N[S+](=O)([O-])c4cccs4)CC3)c2)cc1 | – | 22.4 µM (active) | –
N#Cc1ccc(CN2CC3CCC(C2)N3c2ccc(C(F)(F)F)cc2)cc1 | 1.8% | – | –
CC1(c2ccccc2)N(Cc2ccccc2F)C(=O)OC12CCN(Cc1c[nH]c3ccccc13)CC2 (centres undefined) | – | 20 µM (active) | –
COc1ccc(-c2cccc(C(=O)N3CCN(C(=O)c4ccc(F)cc4)CC3)c2)nn1 | -5.12% | – | –
Fc1ccc(Cc2nc3nccc(-c4cc5ccccc5o4)n3n2)cc1 | -0.828% | – | –
O=C(C1CCC1)N1CCC(Cc2nc(-c3cccnc3)n[nH]2)C1 (centres undefined) | 6.91% | – | –
CC(=O)N1CCC(NC[C@H]2O[C@H](Cc3cc(-c4cccc(O)c4)on3)CC[C@@H]2O)CC1 | -11.3% [at 172 µM] | – | –
CN1CC(=O)N(c2cccc(F)c2)Cc2c(NC3CCNCC3)ncnc21 | 1.38% | – | –
CCOc1ccc(NC(=O)C2(Cc3cccnc3)CCCCC(=O)N2)cc1 (centres undefined) | -22.4% | – | –
COc1ccc(CNC(=O)[C@@H]2Cc3cn(Cc4ccncc4)c4cccc(c34)[C@H](CC(C)C)N2)cc1 | – | 39.8 µM (active) | –
O=C(c1ccc2nnc(C3CC3)n2c1)N1CCOCC1 | 0.449% [at 172 µM] | – | –
CCn1cnnc1CC1CCN(C(=O)c2cc(-c3ccc(F)cc3)nc3ccccc23)CC1 | -31.2% | – | –
Cc1cccc(-c2noc([C@@H]3Cc4nc[nH]c4CN3C(=O)CCC(=O)O)n2)c1 | 2.48% [at 172 µM] | – | –
Cc1cc2occ(CC(=O)N3CC[C@](C)(O)[C@@H](O)C3)c2cc1Cl | -2.57% | – | –
CC(=O)N1CCC(C2CCN(C(=O)CCCc3nc4ccccc4[nH]3)C2)CC1 (centres undefined) | -4.93% | – | –
CC(C)C(=O)Nc1ccc(C2(C(=O)NCCN3CCCCC3)CCCCC2)cc1 | -15.8% | – | –
Cc1ccc(NC(=O)c2cc(C(C)(C)C)nc3c2cnn3C)cc1 | – | 79.4 µM (active) | –
Cc1ccccc1CN1CCc2ncc(C(=O)NCCOc3ccccc3)n2CC1 | – | 79.4 µM (active) | –
N#Cc1ccc(C(=O)N2C[C@@H]3C[C@H](C2)c2ccc(-c4ccc(OC(F)(F)F)cc4)c(=O)n2C3)cc1 | -16.7% | – | –
COCCn1c(=O)n([C@H]2CCCN(C(=O)c3ccccc3F)C2)c2ncccc21 | -4.8% | – | –
